Assay results: PubChem BioAssay (NCI)
This is part of a sample that, as a whole, favours compounds with a hit. Of some 83,000 tested, about 20% had one in any assay.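 Percent growth is the endpoint: 0 to 100 indicates growth inhibition (40 means 60% inhibition), 0 means no net growth, and negative values indicate cell death.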 A number with no mark means an inactive call. Calls of active or inactive are those of the source. The calls were made as follows: active = growth percent below 10; inactive = the rest.

Columns and labels:
Assay in all cases: NCI-60 one-dose screen, 48 h (100 = growth as untreated, 0 = no growth, -100 = all killed)
Conditions in all cases: 10 µM
[1] = system: RPMI-8226 leukemia
[2] = system: OVCAR-8 ovarian
[3] = system: OVCAR-5 ovarian
[4] = system: OVCAR-4 ovarian
[5] = system: IGROV1 ovarian
[6] = system: OVCAR-3 ovarian
[7] = system: HS 578T breast
[8] = system: NCI/ADR-RES ovarian
[9] = system: T-47D breast
[10] = system: BT-549 breast
[11] = system: MDA-MB-435 melanoma
[12] = system: SW-620 colon
[13] = system: MCF7 breast
[14] = system: HCT-116 colon
[15] = system: HCC-2998 colon
[16] = system: KM12 colon
[17] = system: SK-OV-3 ovarian

Row | Compound | growth [1] | growth [2] | growth [3] | growth [4] | growth [5] | growth [6] | growth [7] | growth [8] | growth [9] | growth [10] | growth [11] | growth [12] | growth [13] | growth [14] | growth [15] | growth [16] | growth [17] [%]
1 | COc1ccc(-c2nn(-c3cccc(NC(=O)Nc4cccc(C(F)(F)F)c4)c3)cc2-c2ccncc2)cc1Cl | -11% (active) | -4.63% (active) | 56.1% | 18.1% | 14.5% | 3.89% (active) | 32.5% | 0.659% (active) | -6.95% (active) | 8.32% (active) | -35.8% (active) | 17.4% | 5.79% (active) | 9.6% (active) | 30.5% | 0.879% (active) | 
2 | Nc1nc(N=Nc2ccc(O)cc2)cc(=O)[nH]1 | 106% | 97.2% | 104% |  | 109% | 125% | 108% | 94.6% | 95.7% | 95.5% | 98.3% | 104% | 101% | 112% | 106% | 111% | 104
3 | Cc1cc(C)c(CCc2cc(C)c(C)cc2C)cc1C | 102% | 102% | 103% | 92.9% | 111% | 114% | 108% | 107% | 114% |  | 98% | 105% | 105% | 106% | 101% | 106% | 
4 | COc1ccc(OC)c(/C=C/c2nc(SCc3ccccc3)n(-c3ccc(Cl)cc3)n2)c1 | 42.5% | 83.6% | 102% |  | 43.9% | 17.3% | -2.4% (active) | 19.1% | 78% | 61.8% | -24.9% (active) | 28.2% | 52.9% | 20.2% | 73.1% | 31.1% | 86.2
5 | COc1ccc(/C(=C2\O[C@@H]([C@H]3COC(C)(C)O3)[C@H]3OC(C)(C)O[C@@H]23)c2cc(OC)c(OC)c(OC)c2)cc1O | 63.7% | 68.3% | 95.4% | 99.2% |  | 48% | -22.2% (active) | 10.1% | 121% | 57.7% | -44.7% (active) | 15.4% |  | 54% | 102% | 26.7% | 
6 | O=C(Nc1cccc(-n2cc(-c3ccncc3)c(-c3cc(O)cc(Cl)c3)n2)c1)Nc1ccc(Cl)c(C(F)(F)F)c1 | 13.8% | 3.69% (active) | 59.3% | 31.5% | 30.6% | 1.88% (active) | 21.7% | 41.5% | 25% | 47.6% | 9.57% (active) | -33.6% (active) | 13.4% | 6.95% (active) | 34.3% | 15.1% | 
7 | N=C1c2nc3n(c2C(=O)c2nc4n(c21)CCCC4)CCCC3 | 82.2% | 91.5% | -57.8% (active) | 96.2% |  | 98.4% | -28.7% (active) | 85.7% |  | -37.2% (active) | -82.5% (active) | 23.7% | -6.98% (active) |  | 87.3% | 66.7% | 
8 | O=C(Nc1ccncc1)C(=O)c1cn(S(=O)(=O)c2cc(Cl)cc(Cl)c2)c2ccccc12 | 57.1% | 69.1% | 89% | 75.5% | 57.6% | 59.7% | 69.6% | 55.3% | 56.8% |  | 8.83% (active) | 64.9% | 43.9% | 51.4% | 65.7% | 55.3% | 
9 | Cc1cc(O)c(C(C)(C)C)cc1Sc1cc(C(C)(C)C)c(O)cc1C | 12.8% | 73.6% | 90.4% | 28.3% |  | 29.3% |  | 30.7% | 18.6% |  | 54.8% |  | 34.7% | 29% |  | 47% | 65.3
10 | CN1CCC2(CC1)NC(=O)c1c(c3ccc(Cl)c(Cl)c3n1C)C2C#N (centres undefined) | 80.4% | 80.8% | 67.7% |  | 73.4% | 76% | 71.1% | 82.4% | 81.3% | 84.9% | 49.2% | 83.9% | 28.5% | 43% | -1.84% (active) | 106% | 86.1
11 | COC(=O)c1ccc(=O)oc1 | 93.7% | 104% | 89.1% | 102% | 112% | 116% |  | 97.1% | 96.3% | 104% |  |  | 100% | 97.7% |  | 104% | 
12 | Cc1ccc(C(=O)Nc2cccc(F)c2)cc1NC(=O)C1(c2ncnc3[nH]ccc23)CC1 | 83.2% | 89.7% | 83.6% | 101% | 90.3% | 103% | 74% | 92% | 74.1% | 93.4% | 74% | 67% | 87.1% | 44.5% | 60.5% | 82.7% | 
13 | N#CCCN1C/C(=C/c2ccc(Br)cc2)C(=O)/C(=C/c2ccc(Br)cc2)C1 | -14% (active) | -17.3% (active) | 2.15% (active) | 0.905% (active) | -69.1% (active) | -65.2% (active) | 12.4% | 16.8% | 6.33% (active) | -23.3% (active) | -43.3% (active) | -53.7% (active) | 0.16% (active) | -50.8% (active) | -87.4% (active) |  | 
14 | CCC(=O)N1C/C(=C/c2ccc(OC)cc2)C(=O)/C(=C/c2ccc(OC)cc2)C1 | -15.8% (active) | 10.7% | 96.1% | 58.3% | 41.8% | -6.54% (active) | 9.81% (active) | 25% | 57% | 13.2% | -28.1% (active) | -50.1% (active) | -4.78% (active) |  | -84% (active) |  | 
15 | COc1cc(-c2nnc(-c3c(-c4ccc(F)cc4)nc4ccccn34)o2)cc(OC)c1OC | 71.9% | 46.6% | 95.6% | 69.5% | 119% | 75.1% | 68.1% | 61.6% | 53.1% | 66.1% |  | 90% | 73.3% | 34.1% | 105% | 81.7% | 
16 | COc1cc(-c2nn3c(/C=C4/C(=O)Nc5ccccc54)c(-c4ccc(C)cc4)nc3s2)cc(OC)c1OC | 45.4% | 46.8% | 85.9% | -17.3% (active) | 77.4% | 43.6% | -19.4% (active) | 41.8% | 63.6% | 22.8% | 33.6% | 54.8% | 39.4% | 24% | 85.1% | 51% | 
17 | O=S(=O)(NCCCNc1nccc(-c2c(-c3ccc(F)cc3)nc3sccn23)n1)c1ccc2ccccc2c1 | 35.9% | 29.7% | 78.7% | 56.8% | 22.8% | 75.3% | 71.1% | 42.5% | 17.4% | 46.1% | 25.7% | 51.9% | 30.3% | 37.2% | 7.22% (active) | 19.9% | 
18 | O=C(N/N=C\c1cc(Cl)ccc1[N+](=O)[O-])c1ccco1 | 109% | 101% | 118% | 105% | 127% | 107% | 100% | 100% | 83.7% | 101% | 100% | 102% | 57% | 113% | 103% | 102% | 
19 | COc1ccc(C2=Nc3c(C)nn(-c4ccccc4)c3NC(c3ccc(Oc4ccnc5cc(Cl)ccc45)c(OC)c3)C2)cc1 (centres undefined) | 56.7% | 75.2% | 95.2% | 43% | 73.4% | 79.9% | 78.6% | 79.9% | 61.9% |  | 80.4% | 81.7% | 60.6% | 45.6% | 89.7% | 85.4% | 
20 | O=C(CC(C(=O)c1ccccc1)N1CCOCC1)c1ccccc1 (centres undefined) | 40.5% | 97.3% | 95.5% | 106% |  |  | 99% | 98% | 72.1% | 99.6% | 107% | 60.8% | 43.4% | 77.3% | 104% | 105% | 98.3
